Records with an inconclusive call do not appear. A number with no mark means an inactive call. The source made the active and inactive calls. Calls follow the shape of the dose curve; as a rule, active = well fitted cell-killing curve with a large enough effect in the repeat runs; inconclusive = weak or mixed curves, or effect the other way; inactive = flat fitted curve, though single readings scatter.
Experiment: qHTS assay to identify small molecule agonists of the sonic hedgehog signaling (Shh) pathway - cell viability counter screen (AID 1259366); also: nearly all actives have a fitted effect of over 50% in size
Conditions: NIH/3T3 Gli1-Luc viability, CellTiter-Fluor, 24 h; series mostly up to 92.4 µM
Text: National Center for Advancing Translational Sciences [NCATS]
NIH Chemical Genomics Center [NCGC]
U.S. Environmental Protection Agency [EPA]
National Institutes of Environmental Health Sciences [NIEHS]
National Toxicology Program [NTP]
U.S. Food and Drug Administration [FDA]
The sonic hedgehog (Shh) pathway is essential for normal embryonic development. Dysregulation of the Shh pathway can cause severe developmental defects in organs. Therefore chemicals that interfere with the pathway are potential developmental toxicants. A cell line designated 3T3Gli1-Luc (DMB/OARSA/CFSAN/FDA, Laurel, MD), a NIH/3T3 derived clone containing stably integrated Gli1-Luc reporter is used to detect chemical interference of the Shh pathway, by changes in the expression of the firefly Luc gene under the control of the Gli1 transcriptional response element. This cell line was used to screen Tox21 libraries for identifying and prioritizing the potential developmental toxicants that interfere Shh pathway. The cytotoxicity of the compounds was tested in parallel by measuring the cell viability using CellTiter-Fluor assay system (Promega, Madison, WI) in the same wells.
Tox21 Assay Protocol Summary:
3T3 Gli1-Luc cells were dispensed at 2,000 per well in 5uL of culture medium into white solid bottom 1536-well plates (Greiner Bio-One, Monroe, NC) using a Multidrop Combi (Thermo Scientific, Waltham, MA) dispenser. The assay plates were incubated at 37 C and 5% CO2 for 4hr, and then 23nL of compounds dissolved in DMSO and positive control were transferred using a Pintool station (Wako, San Diego, CA). The assay plates were incubated at 37C and 5% CO2 for 24hr. For viability read, after 23hr of compound treatment, 1uL of CellTiter-Fluor reagent (Promega Corporation, Madison, WI) was added to each well of the assay plates using Flying Reagent Dispenser (FRD, Aurora Discovery, San Diego, CA) and incubated the assay plates at 37C for 1hr. The fluorescence signal was quantified using a ViewLux plate reader (Perkin Elmer, Shelton, CT).
With `CCN(CC)CCN` the outcome was “inactive”. For `CC(=O)O[C@@H]1CC2CCC1(C)C2(C)C` (stereo not given in full), the outcome was “inactive”. With `CCOC(=O)CC1(C)OCC(C)O1` (stereo not given) the outcome was “inactive”. For `CCCCCC(C)O` (stereo not given), the outcome was “inactive”. In the case of `O=C(O)CNC(=O)CNC(=O)CNC(=O)CSC(=O)c1ccccc1`, the outcome is reported as “inactive”. For `CC1OCCC1=O` (stereo not given), the outcome was “inactive”. For `Cc1cccc(Cl)c1`, the outcome was “inactive”. In the case of `O=C1CCCCO1`, the outcome is reported as “inactive”. For `CC(S)C(C)S` (stereo not given), the outcome was “inactive”. With `CCCCOCC(C)O` (stereo not given) the outcome was “inactive”. With `CN(C)CCN(C)CCO` the outcome was “inactive”. With `CCCCOC(=O)C(C)O` (stereo not given) the outcome was “inactive”. In the case of `CCCCCCCCCCCCCCCCCC#N`, the outcome is reported as “inactive”. With `CCCCCCCCCOC(=O)CCCCC(=O)OCCCCCCC` the outcome was “inactive”. In the case of `Cn1c(=O)c2c(ncn2CCO)n(C)c1=O`, the outcome is reported as “inactive”. In the case of `CN1CCOC(c2ccccc2)c2ccccc2C1` (stereo not given), the outcome is reported as “inactive”. For `COc1cc2c(cc1OC)C(=O)C(CC1CCN(Cc3ccccc3)CC1)C2` (stereo not given), the outcome was “inactive”. For `O=C1OCCO1`, the outcome was “inactive”. With `CCNC(=O)NCc1cccc(Cl)c1` the outcome was “inactive”. In the case of `CCOCCOCC`, the outcome is reported as “inactive”. For `O=NN(CCCl)C(=O)NC1CCCCC1`, the outcome was “inactive”. For `C=CCCCCCCCC`, the outcome was “inactive”. For `CC1(C)Oc2ccc(C#N)cc2[C@@H](N2CCCC2=O)[C@@H]1O`, the outcome was “inactive”. For `Cn1nnc2c(C(N)=O)ncn2c1=O`, the outcome was “inactive”. With `CCCCCc1cccc(=O)o1` the outcome was “inactive”. With `C=C(C)[C@@H]1CC=C(C)CC1` the outcome was “inactive”. In the case of `N[C@@H](Cc1ccc(O)cc1)C(=O)O`, the viability change, negative = cytotoxic is reported as -1.95% [at 8.39 µM]. With `CC(=O)OC(C)=O` the outcome was “inactive”. In the case of `CC(=O)OC1CCCCC1C(C)(C)C` (stereo not given), the outcome is reported as “inactive”. With `CC(Oc1cc(Cl)ccc1Cl)C(=O)O` (stereo not given) the outcome was “inactive”. With `CCCc1ccc(O)cc1` the outcome was “inactive”. In the case of `OCC1(CO)COCOC1`, the outcome is reported as “inactive”. In the case of `CCO`, the outcome is reported as “inactive”. For `Cc1ccc(N)cc1S(=O)(=O)O`, the outcome was “inactive”. With `O=[N+]([O-])c1c(Cl)cc(Cl)cc1Cl` the outcome was “inactive”. With `CCC(C)C(C)=O` (stereo not given) the outcome was “inactive”. In the case of `CO[Si](CCCn1c(=O)n(CCC[Si](OC)(OC)OC)c(=O)n(CCC[Si](OC)(OC)OC)c1=O)(OC)OC`, the outcome is reported as “inactive”. With `CC(C)CO` the outcome was “inactive”. With `C#CCN[C@@H]1CCc2ccccc21` the outcome was “inactive”. With `CC(=O)CC(=O)OC(C)(C)C` the outcome was “inactive”.
% is scaled to controls: 0 for no effect and ±100 for the full control effect.
